Compound activity: PubChem BioAssay, several laboratories
This is a sample that favours compounds with a hit; in the whole collection about 0.98% have one here.
Mtb bLac sens: beta-lactam sensitization of Mtb H37Rv, H37Rv. M. tuberculosis H37Rv growth with meropenem, percent inhibition. inhibition, % at 25 µM. actives 0.27% (n = 330,000). AID 434955, 2010; call rule not given here;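 further: growth measured after seven days incubation then overnight dye step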
Yp Topo-I inh: Yersinia pestis topoisomerase I inhibitors, primary screen, biochemical, cleavage product accumulation, plate reader, single point. DNA topoisomerase I (Yersinia pestis CO92). Y. pestis Topo-I cleavage product accumulation. activity, % at 10 µM. actives 0.064% (n = 360,000); in the data active means activity above about 50%, passing the limit was not always enough; inconclusive means no clear call, values can overlap the other calls
Rv3671c inh: Rv3671c serine protease inhibitors, primary screen, biochemical, fluorescence polarization, M. tuberculosis H37Rv. P9WHR9. inhibition, % at 5.96 µM. actives 0.048% (n = 320,000). AID 2606, 2010; in the data active means inhibition above about 38%;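 further: extracellular domain of Rv3671c used as enzyme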
PfHsp40 rescue: rescue of yeast from PfHsp40 toxicity, primary screen, S. cerevisiae, ATP luminescence. AID 504582, 2011. growth rescue, % at 12.5 µM. S. cerevisiae expressing PfHsp40, growth rescue. actives 0.68% (n = 340,000); in the data active means growth rescue above about 28%, passing the limit was not always enough; inconclusive means no clear call, values can overlap the other calls;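 further: yeast W303a lacking pdr1 and pdr3 grown in galactose medium; growth measured after three days at 30 °C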
UGM FP inh: M. tuberculosis UGM enzyme inhibitors, primary screen, biochemical, fluorescence polarization, single point; purified UGM, fluorescence polarization probe displacement; inhibition, % at 10 µM; actives 0.06% (n = 320,000); in the data active means inhibition above about 10%, passing the limit was not always enough; inconclusive means no clear call, values can overlap the other calls
Target sequence (P9WIQ1 whole entry, looked up): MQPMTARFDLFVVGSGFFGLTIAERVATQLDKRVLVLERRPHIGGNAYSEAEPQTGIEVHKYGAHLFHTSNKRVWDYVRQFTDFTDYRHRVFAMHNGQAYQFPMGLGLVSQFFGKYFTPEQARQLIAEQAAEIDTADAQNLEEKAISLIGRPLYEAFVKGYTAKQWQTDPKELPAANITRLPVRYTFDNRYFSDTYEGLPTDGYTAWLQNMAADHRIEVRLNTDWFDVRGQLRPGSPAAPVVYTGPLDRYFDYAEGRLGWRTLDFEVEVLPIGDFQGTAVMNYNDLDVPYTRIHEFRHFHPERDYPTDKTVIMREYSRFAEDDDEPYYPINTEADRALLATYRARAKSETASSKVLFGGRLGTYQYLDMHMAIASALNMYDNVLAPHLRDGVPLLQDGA
FadD28 binding: inhibitors of FadD28 bisubstrate probe binding, primary screen, biochemical, fluorescence polarization, single point. Mycobacterium tuberculosis FadD28 fatty-acid-AMP ligase. actives 0.22% (n = 360,000). inhibition, % at 12.5 µM. AID 588549, 2011; in the data active means inhibition above about 8.5%, passing the limit was not always enough; inconclusive means no clear call, values can overlap the other calls
Hits are given with their value; i = inactive; ? = inconclusive; nt = no result given; ! = repeats disagree.

SMILES | Mtb bLac sens | Yp Topo-I inh | Rv3671c inh | PfHsp40 rescue | UGM FP inh | FadD28 binding
CCN(C(=O)CSc1nncn1-c1ccccc1)c1c(N)n(Cc2ccccc2)c(=O)[nH]c1=O | i | i | i | 26.7 | i | i
Cc1[nH]nc(SCC(=O)N2CCCCCC2)c1[N+](=O)[O-] | i | i | i | 49 | i | i
Cc1cc2c(SCC(=O)Nc3cccc(O)c3)ncnc2s1 | nt | i | nt | i | nt | 19
Cc1cnc(CNC(=O)c2ccc3nc([C@@H]4O[C@H](CO)[C@H](O)[C@H](O)[C@H]4O)[nH]c3c2)cn1 | nt | i | nt | nt | nt | i
O=C(O)COc1ccccc1/C=N/Nc1ccc(S(=O)(=O)Nc2ccc(Cl)cc2)cc1[N+](=O)[O-] | i | i | i | i | i | i
CN(C)CCOc1ccc(-c2c(-c3ccccc3)sc3ccccc23)cc1 | i | i | i | 33 | i | i
COc1cc(C(=O)c2cc3c(cc2C)OCO3)cc(OC)c1OC | nt | nt | nt | nt | nt | i
Cc1ccc(S(=O)(=O)Cc2ccc(C(=O)N3CCN(c4cccc(C)c4C)CC3)o2)cc1 | i | i | i | 40.5 | i | i
Oc1c(C(c2ccccn2)N2CCC(Cc3ccccc3)CC2)cc(Cl)c2cccnc12 (configuration not stated) | i | nt | i | nt | i | nt
CCc1ccc(NC(=O)CSc2ccc(-c3ccccn3)nn2)cc1 | i | i | i | 305 | i | i
COc1ccc(CN2CCC(C)(Oc3ccc(C(C)=O)cc3)C2)c2ccccc12 (configuration not stated) | nt | i | nt | nt | nt | i
CC1CCCCC1NC(=O)/C(C#N)=C/c1ccccc1F (configuration not stated) | i | i | i | 110.8 | i | i
FC(F)(F)c1nc(SCc2ccc(Cl)cc2Cl)n[nH]1 | i | i | i | 299 | i | i
CCSC(=O)CCCCCCCCCCCO | i | i | i | i | i | 18.5
CCNC(=O)C1(C)CCCN(Cc2ccccc2-c2ccccc2)C1 (configuration not stated) | nt | i | nt | nt | nt | i
COc1ccc(CN2CCC(C(=O)Nc3ccc(Oc4cccnc4)cc3)CC2)cc1 | i | i | i | i | i | 15.7
C[C@@H]1CN([C@@H](C)CO)C(=O)c2cc(NC(=O)C3CCCCC3)ccc2O[C@@H](C)CCCCO[C@H]1CN(C)S(=O)(=O)c1ccc(Cl)cc1 | nt | i | nt | nt | nt | i
COc1cc(/C=C/C(=O)OCC(=O)NC(=O)NC(C)(C)C)ccc1OCC#N | i | i | i | 83 | i | i
CCN(CC)S(=O)(=O)c1ccc(-c2nnc(SCc3nnc(-c4ccc(C)cc4)o3)o2)cc1 | i | i | i | i | i | i
O=C1NC(=Nc2ccccc2Cl)S/C1=C\c1cc([N+](=O)[O-])ccc1O | i | i | i | i | i | 30.1
CCN(CC)S(=O)(=O)c1ccc(Cl)c(NC(=O)COC(=O)c2ccc([N+](=O)[O-])o2)c1 | i | i | i | 49.1 | i | i
COc1[nH]c(/N=C/c2ccccc2)c(C#N)c1C#N | i | i | i | i | i | 28
Cc1nnc(SCC(=O)N2c3ccccc3C(C)(c3ccccc3)CC2(C)C)s1 (configuration not stated) | i | 59 | i | i | i | i
CCOc1ccc(S(=O)(=O)n2cc(F)c(=O)[nH]c2=O)cc1 | i | i | i | 144 | i | i
COc1ccc(-c2nc3c(c(=O)[nH]c(=O)n3Cc3ccccc3)n2Cc2ccccc2)cc1 | i | 64 | i | i | i | i
SMILES | Mtb bLac sens | Yp Topo-I inh | Rv3671c inh | PfHsp40 rescue | UGM FP inh | FadD28 binding
C(=C\c1ccc2nncn2c1)/c1ccccc1 | nt | i | nt | nt | nt | i
Cn1c(=O)c2cc(NC(=O)NCCc3cccs3)ccc2n1C/C=C/c1ccccc1 | nt | i | nt | nt | nt | i
O=C1NC(=S)N/C1=C/c1cccc([N+](=O)[O-])c1 | i | i | i | 61 | i | i
O=C(OCC(=O)c1c[nH]c2ccccc12)c1ccc([N+](=O)[O-])s1 | i | i | i | i | i | i
CCOc1ccc(/C=C2\SC(=S)NC2=O)cc1OC | i | i | i | i | i | i
COc1ccc(NC(=O)C2(C)CCN2C(=O)c2ccc(C(C)(C)C)cc2)cc1OC (configuration not stated) | nt | i | nt | nt | nt | i
COc1ccc2c(c1)OC[C@H]1[C@H]2N2C(=O)c3cc(Br)ccc3NC(=O)[C@@]2(C)[C@H]1c1ccccc1 | i | i | i | 333 | i | i
CCC(C)n1ncn(-c2ccc(N3CCN(c4ccc(O)cc4)CC3)cc2)c1=O (configuration not stated) | i | i | i | i | i | i
CC(C)c1ccc(CC(=O)N2CCC2(C)C(=O)Nc2ccc3c(c2)OCCO3)cc1 (configuration not stated) | nt | i | nt | nt | nt | i
Cc1csc(-c2cnn(-c3ccccc3)c2NC(=O)c2ccc(C(F)(F)F)cc2)n1 | i | i | i | 46 | i | i
COc1cc(C(O)c2nc3ccccc3s2)cc(OC)c1OC (configuration not stated) | i | i | i | i | i | 24.3
Cc1ccc(/C=C2/SC(=O)NC2=S)o1 | nt | i | nt | i | nt | 16
CC(=O)[C@@]1(O)Cc2c(O)c3c(c(O)c2[C@H](O[C@H]2C[C@H](N)[C@H](O)[C@H](C)O2)C1)C(=O)c1ccccc1C3=O | nt | i | nt | nt | nt | 74
CCCC1NC(=O)c2cccnc2-n2c1nc1ccc(C)cc1c2=O (configuration not stated) | nt | i | nt | nt | nt | i
CCCn1c(N)c(C(=O)CSc2nc(C)cs2)c(=O)[nH]c1=O | i | i | i | 26.5 | i | i
CCCCCCCCCCCCCCCC[N+](C)(C)CC | i | i | i | i | i | 18.8
CN(C)CCCNC(=O)c1cccc(-c2cnc3cccnn23)c1 | nt | i | nt | nt | nt | i
CCN(CC)CCN=c1c(C)nc(C#N)c(N)n1O | nt | i | nt | nt | nt | i
O=C(NC1CC1)c1cccc2c1C(=O)c1ccc(N3CCC(N4CCCCC4)CC3)cc1S2(=O)=O | nt | i | nt | nt | nt | i
CN(C)S(=O)(=O)c1cccc(NC(=O)COC(=O)c2ccc([N+](=O)[O-])o2)c1 | i | i | i | i | i | i
COc1ccc(/C=N/NC(=O)c2nc(-c3ccccc3)n(-c3ccccc3)n2)cc1 | i | i | i | i | i | i
CC(C)(C)NC(=O)c1cnn(-c2ccccc2)c1NC(=O)c1ccccc1 | i | i | i | i | i | i
Cc1ccc(N2C(=O)c3cccc4c(N)ccc(c34)C2=O)c2cccnc12 | i | i | i | i | i | i
Cc1ccc(S(=O)(=O)N2C[C@H]3C(=O)C[C@@H]4C(=O)N(c5ccccc5)C(=O)[C@@H]4[C@@H]3C[C@H]2c2cccs2)cc1 | nt | nt | nt | nt | nt | i
O=C(N/N=C(\c1ccccc1)c1cccnc1)c1cccc(F)c1 | i | i | i | 315 | i | i
